Reference: the supplement of paper PMC12669032
Values without a mark were called inactive.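 The calls were made as follows: active = AUC reduced over 20% with Padj below 0.05 in at least 2 of 3 replicates; inactive = otherwise.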

How the values were obtained:
Test in all cases: growth AUC relative to DMSO control (median of replicates) (fraction); higher = more growth (less inhibition), active = hit call of the paper
Settings in all cases: 20 µM; 24 h
Coprococcus comes = system: Coprococcus comes
Summary of the method: (§1)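 Starting at OD600 0.05, gut bacterial monocultures in mGAM were grown anaerobically at 37 °C with 20 µM compound (1% DMSO) under pierced gas-permeable seals. OD600 was read every hour for 24 h, and the lowest OD of each curve was set to 0. Area under the growth curve was normalised to the plate median of solvent-only wells, or to row and column medians on the industrial chemical plate, and the median of three biological replicates grown on separate days is given.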

Escherichia coli ED1a = system: Escherichia coli ED1a
Summary of the method: as §1

Escherichia coli IAI1 = system: Escherichia coli IAI1
Summary of the method: as §1

Eubacterium rectale = system: Eubacterium rectale
Summary of the method: as §1

[1] = system: Fusobacterium nucleatum subsp. animalis
Summary of the method: as §1

Lactobacillus gasseri = system: Lactobacillus gasseri
Summary of the method: as §1

Lactobacillus paracasei = system: Lactobacillus paracasei
Summary of the method: as §1

Odoribacter splanchnicus = system: Odoribacter splanchnicus
Summary of the method: as §1

[2] = system: Parabacteroides distasonis
Summary of the method: as §1

Parabacteroides merdae = system: Parabacteroides merdae
Summary of the method: as §1

| Compound | growth AUC (Coprococcus comes) | growth AUC (Escherichia coli ED1a) | growth AUC (Escherichia coli IAI1) | growth AUC (Eubacterium rectale) | growth AUC [1] | growth AUC (Lactobacillus gasseri) | growth AUC (Lactobacillus paracasei) | growth AUC (Odoribacter splanchnicus) | growth AUC [2] | growth AUC (Parabacteroides merdae) |
| --- | --- | --- | --- | --- | --- | --- | --- | --- | --- | --- |
| CCOP(=O)(OCC)O/C(=C/Br)c1ccc(Cl)cc1Cl | 1.01 | 0.976 | 0.973 | 1.04 | 0.996 | 0.976 | 0.996 | 1.02 | 0.547 (active) | 0.898 |
| CCOC(=O)C(Cl)Cc1cc(-n2nc(C)n(C(F)F)c2=O)c(F)cc1Cl (stereo not given) | 0.963 | 0.986 | 0.941 | 0.794 | 0.987 | 1.01 | 0.966 | 0.988 | 0.963 | 0.925 |
| CCCN(CCC)c1c([N+](=O)[O-])cc(S(C)(=O)=O)cc1[N+](=O)[O-] | 1.03 | 0.978 | 0.962 | 0.974 | 0.948 | 0.84 | 0.988 | 1.08 | 0.967 | 0.936 |
| O=C(O)C(F)(F)C(F)(F)C(F)(F)C(F)(F)C(F)(F)C(F)(F)C(F)(F)C(F)(F)F | 1.01 | 1.01 | 1.01 | 0.99 | 1 | 1 | 1.03 | 1.07 | 1.18 | 1.01 |
| CC1COC(Cn2cncn2)(c2ccc(Oc3ccc(Cl)cc3)cc2Cl)O1 (stereo not given) | 0.72 (active) | 0.979 | 1 | 0.723 (active) | 0.983 | 0.952 | 0.986 | 0.904 | 0.801 | 0.871 |
| Cc1cc(C(C#N)c2ccc(Cl)cc2)c(Cl)cc1NC(=O)c1cc(I)cc(I)c1O (stereo not given) | 0.275 (active) | 0.958 | 0.953 | 0.072 (active) | 0.702 (active) | 0.0202 (active) | 0.0904 (active) | 0.017 (active) | 0.0201 (active) | 0.00673 (active) |
| CC(Cc1ccc(C(C)(C)C)cc1)CN1C[C@@H](C)O[C@@H](C)C1 (stereo not given in full) | 1.03 | 1.01 | 1.06 | 0.983 | 1.07 | 1.06 | 1.07 | 1.07 | 0.985 | 0.999 |
| C[C@@H](Oc1ccc(Cl)cc1Cl)C(=O)O | 0.967 | 1.02 | 1.02 | 1.17 | 1.07 | 0.906 | 0.949 | 0.98 | 0.964 | 1.01 |
| Cc1cccc2sc3nncn3c12 | 0.98 | 0.987 | 0.977 | 0.939 | 0.988 | 1.05 | 0.957 | 1.03 | 0.991 | 1 |
| ClC1=C(Cl)C2(Cl)[C@H]3[C@H]4O[C@H]4[C@H](Cl)[C@H]3C1(Cl)C2(Cl)Cl (single isomer, unassigned; isomer a) | 0.941 | 0.982 | 0.971 | 1.05 | 1.08 | 0.96 | 0.991 | 1.08 | 1.02 | 0.98 |
| COP(=S)(OC)SCC(=O)N(c1ccc(Cl)cc1)C(C)C | 1.04 | 0.988 | 0.976 | 0.964 | 0.985 | 1.03 | 1.04 | 1 | 0.861 | 0.924 |
| C=CCN=C=S | 1 | 1.01 | 0.979 | 0.974 | 1.06 | 1.05 | 0.991 | 1 | 0.996 | 1.03 |
| O.[Br-].[Br-].c1cc[n+]2c(c1)-c1cccc[n+]1CC2 | 0.988 | 1.03 | 0.95 | 1.21 | 0.996 | 1.11 | 1.01 | 0.937 | 0.781 (active) | 0.967 |
| CC(C)(C)C(O)C(Oc1ccc(Cl)cc1)n1cncn1 (stereo not given) | 0.998 | 1.01 | 1.02 | 0.97 | 1.07 | 1.02 | 1.04 | 1.03 | 1.02 | 0.998 |
| CC(C)N(C)S(=O)(=O)NC(=O)c1cc(-n2c(=O)cc(C(F)(F)F)n(C)c2=O)c(F)cc1Cl | 1.03 | 1.02 | 1 | 1.01 | 0.98 | 1.02 | 1.04 | 0.99 | 1.08 | 1 |
